About 4,700 (1.3%) of roughly 370,000 compounds were called active. This is one part of a sample in which actives are shown more often than they occur. Unmarked numbers belong to inactive results.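 The calls were made as follows: active = inhibition above the plate cutoff, the mean of all test compounds on that plate plus 3 SD (cut at about 35% in these data); inactive = the rest.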

This experiment in a line: binders of r(CAG) RNA repeats, primary screen, biochemical, fluorescence (AID 651821).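 Also: 0% = DMSO alone and 100% = 100 µM mitoxantrone as full dye displacement; higher means more dye released from RNA so lower well fluorescence.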 To be noted: r(CAG) RNA repeat, TO-PRO-1 dye displacement fluorescence; at 3 µM; hits give high values.
`CC(=O)Nc1ccc(S(=O)(=O)Nc2nc(-c3ccc(C(C)(C)C)cc3)cs2)cc1`: the inhibition was 66.5% (active).
The result for `CCOc1ccc(CC(=O)Nc2ccc(S(=O)(=O)Nc3cc(C)on3)cc2)cc1OCC` reads 22.4%; that for `Cc1ccccc1S(=O)(=O)NC(=O)C1(C)CCN1C(=O)C1(c2ccc(Cl)cc2)CC1` (configuration not stated), 33.6%.
`COC(=O)c1cnn2c(C(F)(F)F)cc(-c3ccco3)nc12`: the inhibition is 10.2%.
The result for `COc1cccc(NC(=O)N(C)C[C@@H]2OCc3cn(nn3)CCCC(=O)N([C@@H](C)CO)C[C@H]2C)c1` reads 1.49%.
The result for `COC(=O)c1cccc(Cn2ccc3ccc(-c4ccc5ccn(C(=O)c6ccccc6C)c5c4)cc32)c1` reads 10.1%; that for `CC1=C(C(=O)Nc2cc(C)ccn2)C(c2cnn(C)c2)C2=C(CC(c3ccccc3)CC2=O)N1` (configuration not stated), -6.66%; that for `CCCCCCCCN1C(=O)[C@@H](CC(=O)N2CCN(C(=O)OCC)CC2)C[C@@]2(C(=O)OC)C1=C[C@H](C1CCCC1)O[C@@H]2C`, 5.15%.
As to `COCCNC(=O)Nc1ccc2nc(-c3ccco3)c(-c3ccco3)nc2c1`, the inhibition is 69.7% (active).
Consider `COC(=O)c1ccc(NC(=O)CSc2nc(N)c(NC(=O)c3ccc(Br)o3)c(=O)[nH]2)cc1`, for which the inhibition is 8.43%.
In the case of `Cc1noc(NS(=O)(=O)c2ccc(NC(=O)c3oc4ccc(F)cc4c3C)cc2)c1C`, the inhibition was 75.7% (active).
For `O=C(c1cc(-c2ccc(Cl)s2)nc2ccccc12)N1CCOCC1`, the inhibition was 3.5%.
On to `C/C=C/C(=O)OCC(=O)Nc1ccc(F)cc1Cl`, for which the inhibition is 4.85%.
Regarding `COc1ccc(CNC(=O)CN(Cc2ccccc2Cl)C(=O)c2csnn2)cc1`, the inhibition was 3.39%.
For `O=C(NC1CCCCN(Cc2ccc(Cl)cc2)C1=O)c1ccc(Br)cc1` (configuration not stated), the inhibition is 2.36%.
As to `COc1cccc(/C=C2\CC3(OC(C)=O)CCCN2C3)c1` (configuration not stated), the inhibition is 0.45%.
Next, `Cc1ccc(C(=O)Oc2coc(CSc3nnc(NC(=O)c4cccs4)s3)cc2=O)cc1C`: 68.7% (active).
Next, `NC(=O)CCN1CCN(S(=O)(=O)/C=C/c2ccccc2)CC1`: -0.01%.
Next, `CC1CC1C(=O)OCC(=O)c1c(N)n(C)c(=O)n(C)c1=O` (configuration not stated): -4.36%; `O=C(CSCc1ccc([N+](=O)[O-])cc1)NCCSCc1ccccc1`: -2.49%.
Take `CC(C)(C)n1nc(C2CC2)c(Br)c1NC(=O)c1ccccc1F`: the inhibition is 2.68%.
Take `COc1ccc2c(C(C)c3ccc(N)cc3)cn(C)c2c1` (configuration not stated): the inhibition was 5.87%.
For `O=C(O)c1ccc(NC(=O)c2cn(-c3ccccc3)nc2-c2ccc(Cl)cc2)cc1`, the inhibition is 80.9% (active).
`CCCc1ccc(OCC(=O)NNC(=S)NC(=O)c2ccco2)cc1`: the inhibition is 36.2% (active).
The result for `Cc1cc(C)cc(OCC(=O)Nc2ccc(N3CCOCC3)cc2N2CCOCC2)c1` reads -4.13%.
As to `Cc1nc2cc(NC(=O)CSc3nc4c(C)cccc4cc3C#N)ccc2s1`, the inhibition was 2.03%.
For the molecule `COCC(=O)Nc1cc(C(=O)OC)cc(C(=O)OC)c1`, the inhibition was -0.01%.
For the molecule `N#Cc1c(NC(=O)C2CCCO2)sc2c1CCCCC2` (configuration not stated), the inhibition is -2.89%.
For the molecule `O=C(NC1CCCC1)C1CSCCS(=O)(=O)N1Cc1ccccc1` (configuration not stated), the inhibition is 4%.
Turning to `Cc1ccccc1CN1CCCCC(NC(=O)Nc2ccccc2F)C1=O` (configuration not stated), the inhibition is 4.44%.
On to `CCN(CC)C(=O)CC[C@H]1CC[C@]2(CCCN(Cc3ccc(Cl)cc3)C2)O1`, for which the inhibition is -2.21%.
The result for `COc1cccc(CNC(=O)C2CCCN(c3nc4ccccc4o3)C2)c1OC` (configuration not stated) reads 4.36%; that for `NC(c1csc(NC(=O)Nc2ccccc2Oc2ccccc2)n1)c1ccccc1Cl` (configuration not stated), 14%; that for `COc1ccnc(NC(=S)N2CCN(c3ncc(C(F)(F)F)cc3Cl)CC2)c1`, 2.94%.
The result for `COc1ccc(C(=O)Nc2cccc(/C=C(/CCC(=O)O)c3nc4ccccc4s3)c2)cc1` reads 71.7% (active).
On to `O=S(=O)(Nc1ccc(O)c2ccccc12)c1ccc(OC(F)(F)F)cc1`, for which the inhibition was 39% (active).
Take `COc1cccc(CNC(=O)CNS(=O)(=O)c2ccc3nc(C)sc3c2)c1OC`: the inhibition is 0.91%.
The result for `COC(=O)C1CN(CC(C)C)CCS(=O)(=O)N1Cc1ccc(C)cc1` (configuration not stated) reads 2.99%.
As for `Cc1cc(F)ccc1S(=O)(=O)Nc1ncnc2scc(-c3ccc(F)cc3)c12`, the inhibition was 40.3% (active).
Take `COC(=O)[C@]12C[C@H](CC(=O)NCc3ccccc3)C(=O)N(CCc3ccc(OC)c(OC)c3)C1=C[C@H](C(C)(C)C)O[C@@H]2C`: the inhibition was -2.21%.
Next, `COC(=O)[C@]12C[C@H](CC(=O)NCc3ccccc3)C(=O)N(Cc3ccccc3)C1=C[C@H](COCc1ccccc1)O[C@@H]2C`: 8.61%; `CCOC(=O)C(=O)N(Cc1ccccc1)c1ccccc1C(=O)Nc1cc(OC)ccc1OC`: -0.13%.
For `COCCNC(=S)N(C)[C@H]1C[C@H]2c3[nH]c4ccccc4c3CCN2C[C@H]1[C@H](C)O`, the inhibition was 0.81%.
Take `Cc1ccc(C2=CCN(C)C(=O)N2c2ccc(Cl)cc2)cc1`: the inhibition was 6.97%.
Regarding `COC(=O)[C@]12C[C@H](CC(=O)N3CCN(C(=O)C4CC4)CC3)C(=O)N(Cc3ccc4c(c3)OCO4)C1=C[C@H](C(C)(C)C)O[C@@H]2C`, the inhibition is 1.7%.
Turning to `Nc1[nH]c(/C=C2/CCCCC2n2[nH]c(=O)n(-c3ccccc3)c2=O)c(Cc2ccccc2)[n+]1Cc1ccccc1` (configuration not stated), the inhibition is 8.51%.
Regarding `CN1CCc2ccccc2C1Cc1ccccc1NC(=O)c1sc2ccccc2c1Cl` (configuration not stated), the inhibition is -0.7%.
The result for `COc1ccc(Cl)cc1C=CC=Nc1ccc(S(N)(=O)=O)cc1` reads 14.6%; that for `O=C1CCCCC1C(=O)c1ccccc1` (configuration not stated), -0.64%; that for `C[C@@H](CN1C2=NC[C@@H](Cc3ccccc3)N2C[C@H]1Cc1ccc(O)cc1)NC(=O)CCC1CCCCC1`, 10.8%.
Take `COC(=O)C1[C@H]2SC(C)(C)C(C(=O)OC)N2C(=O)N1Cc1nc2ccccc2s1` (some centres not stated): the inhibition was -2.88%.
With `C/C(=N\NC(=O)c1ccc(NS(=O)(=O)c2cccs2)cc1)c1ccc2ccccc2c1`, the inhibition was 19.2%.

Source of the values: PubChem BioAssay AID651821 (The Scripps Research Institute Molecular Screening Center, 2012).
